Laboratory results taken from PubChem BioAssay (NCATS).
Unmarked numbers belong to inactive results. Inconclusive results are not listed. Calls of active or inactive are those of the source. Unless noted, calls come from the whole dose curve; as a rule, active = well fitted curve in the direction sought with a large enough effect; inconclusive = small, poorly fitted or top-dose-only effect, or another doubt; inactive = no such curve, though single readings can be large; an effect the other way counts as inactive or inconclusive.

Legend:
[1] = target: Lysosomal acid glucosylceramidase (Homo sapiens) (UniProt P04062); test: Glucocerebrosidase-p2 (AID 348; in the data active = potency below about 10 µM; note: potency is the fitted concentration of half-maximal effect); settings: purified GBA, blue fluorogenic substrate, 40 min
Summary of the method: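 Compounds titrated from 0.6 nM upwards against 0.2 nM enzyme in pH 5.9 citric acid/KH2PO4, taurocholate, tween-20; blue fluorogenic substrate 80 uM, 40 min room temperature, stopped and read Ex 365/Em 440 for AC50.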

[2] = AP1 Signaling Pathway (AID 357; active = well fitted curve in either direction with a large enough effect, not every such curve was filed as active;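 note: ME-180 reporter cells stimulated with EGF at its EC50 level; % is set by controls: 0 for no effect and ±100 for the full control effect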); settings: ME-180 AP-1-bla reporter, EGF-induced, beta-lactamase ratio, 5 h; at 7.69 µM (top of the series) unless noted
Summary of the method: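 Titration-series screen for positive or negative modulators of EC50 EGF-induced signaling in ME-180 cells carrying an AP-1-driven beta-lactamase reporter. After 5 hours at 37 degrees Celsius, CCF4 460nm/530nm emission ratio gave %Activity; AC50 values derived.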

[3] = target: Cytochrome P450 1A2 (Homo sapiens) (UniProt P05177); test: p450-cyp1a2 (AID 410; calls by dose curve; note: potency is the fitted concentration of half-maximal effect); settings: recombinant CYP1A2, luciferin-ME demethylation, luminescence; series mostly up to 57 µM
Summary of the method: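 20nM CYP1A2 with 100uM Luciferin-ME (at Km) in 100mM KPO4; compound preincubated 10 min, NADPH regeneration added, 60 min at room temperature. Luciferin quantified by luminescence after detection reagent; normalized to 57 uM furafylline.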

[4] = NFAT Signaling Pathway (AID 444; active = well fitted curve in either direction with a large enough effect, not every such curve was filed as active;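 note: carbachol stimulus at about its EC50 of 1 µM final; % is set by controls: 0 for no effect and ±100 for the full control effect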); settings: Jurkat NFAT-bla M1, carbachol, beta-lactamase ratio, 5 h; at 7.69 µM (top of the series) unless noted
Summary of the method: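 Read-out: CCF4 FRET ratio (460 nm/530 nm) after 1 h RT dye loading, used for %activity and AC50 from titration series. Cells: Jurkat NFAT-β-lactamase/M1 line, treated with compound plus 1 uM carbachol for 5 h, 37 °C.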

[5] = Stat Signaling Pathway (AID 446; active = well fitted curve in either direction with a large enough effect, not every such curve was filed as active;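 note: ME-180 cervical cancer cells given 40 pM IL-6 alongside compound; SIE-controlled beta-lactamase reporter measured as 460/530 nm FRET emission ratio; % is set by controls: 0 for no effect and ±100 for the full control effect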); settings: ME-180 SIE beta-lactamase reporter, IL-6 stimulated, 5 h; at 7.69 µM (top of the series) unless noted
Summary of the method: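 ME-180 cells carrying a SIE-driven beta-lactamase reporter are stimulated with 40 pM IL-6 for 5 h at 37C in the presence of compound. The 460/530 nm FRET substrate ratio is read after 2.5 h at RT. Data are normalised to 300 pM IL-6 and to 125 nM JAK inhibitor controls.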

[6] = target: Glucocorticoid receptor (Homo sapiens) (UniProt P04150); test: GR-GFP Redistribution (AID 450;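 active = compounds whose dose series gives a full or clear partial fitted curve of increased nuclear translocation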; note: potency is the fitted concentration of half-maximal effect); settings: U2OS GR-GFP nuclear translocation, laser cytometry, 2 h
[7] = target: Glucocorticoid receptor (Homo sapiens) (UniProt P04150); test: GR-EFC Redistribution (AID 451; calls by dose curve; note: potency is the fitted concentration of half-maximal effect); settings: CHO-K1 GR-EFC translocation, beta-gal luminescence, 2 h
Summary of the method: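 Translocation of GR-ED fusion to nuclear EA restores b-gal, read by luminescence after 1 h room-temperature detection. Engineered CHO-K1 biosensor cells, 1,000/well, exposed 2 h at 37 C to titrations up to 46 uM final.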

[8] = target: Mitogen-activated protein kinase 10 (Mus musculus) (UniProt Q61831); test: JNK3 AlphaScreen Assay (AID 530; active = well fitted curve in either direction with a large enough effect, not every such curve was filed as active;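 note: kinase came from lysate of stimulated human HepG2 cells; signal reports phosphorylation of biotinylated GST-cJun 1-79 at Ser73 with 10 µM ATP; % is set by controls: 0 for no effect and ±100 for the full control effect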); settings: JNK3 lysate, c-Jun phosphorylation; series mostly up to 57.1 µM
Summary of the method: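 Compound titrations were preincubated 15 minutes at room temperature with substrate, antibody and pre-activated JNK3-containing HepG2 lysate. Reactions were started with 10 uM ATP and stopped with EDTA-containing bead buffer for AlphaScreen detection.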

[9] = target: 3',5'-cyclic-AMP phosphodiesterase 4B (Homo sapiens) (UniProt Q07343); test: qHTS Assay for Inhibitors of PDE-IV (AID 607; active = well fitted activation curve with a large enough effect in the main read-out, with a control signal flat, not every such curve was filed as active; note: % of control where 0% means no effect); settings: HEK293 ACTOne CNG channel cells, membrane potential fluorescence; series mostly up to 22.9 µM
Summary of the method: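 HEK293 ACTOne cells with CNG channel (1000/well), endogenous PDE4; membrane potential dye, compounds up to 22.9 uM final. Fluorescence Ex 535/Em 590; RO 20-1724 (100 uM final) as reference.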

[10] = target: Dual specificity protein kinase CLK4 (Homo sapiens) (UniProt Q9HAZ1); test: qHTS Assay for Inhibitors of CDC-like Kinase 4 (Kinase-Glo Assay) (AID 1770); settings: recombinant Clk4, Kinase-Glo ATP depletion luminescence; series mostly up to 66.7 µM; note: nearly all actives have a fitted effect of over 65% in size; note: potency is the fitted concentration of half-maximal effect
Summary of the method: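 Recombinant human Clk4 (25 nM) phosphorylated RS repeat peptide (100 uM) with 1 uM ATP in Tris pH 7.5/MgCl2/EGTA/DTT/Triton buffer for 4.5 h at room temperature. Residual ATP was quantified by Kinase-Glo luciferase luminescence.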

[11] = target: Dual specificity protein kinase CLK4 (Homo sapiens) (UniProt Q9HAZ1); test: qHTS Assay for Inhibitors of CDC-like Kinase 4 (ADP-Glo Assay) (AID 1771); settings: recombinant CLK4, ADP-Glo luminescence; series mostly up to 80 µM; note: nearly all actives have a fitted effect of over 70% in size; note: potency is the fitted concentration of half-maximal effect
Summary of the method: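 25 nM Clk4 with 100 uM RS repeat peptide and 1 uM ATP (final) in buffer with 2 mM MgCl2, 0.5 mM EGTA, 2.5 mM DTT, 0.01% Triton X-100; 1 h at room temperature; ADP-Glo luminescence for ADP formed.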

[12] = target: Dual specificity protein kinase CLK4 (Homo sapiens) (UniProt Q9HAZ1); test: qHTS Assay for Inhibitors of CDC-like Kinase 4 (ADP-FP Assay) (AID 1795); settings: Transcreener ADP fluorescence polarization; series mostly up to 50 µM; note: nearly all actives have a fitted effect of over 60% in size; note: potency is the fitted concentration of half-maximal effect
Summary of the method: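 Recombinant human Clk4 (6.25 nM) phosphorylated RS repeat peptide (100 uM) with 1 uM ATP in Tris pH 7.5/MgCl2/EGTA/DTT/Triton buffer for one hour. ADP was quantified by Transcreener competitive fluorescence polarization against an ADP calibration curve.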

[13] = target: Ubiquitin carboxyl-terminal hydrolase 1 (Homo sapiens) (UniProt O94782); test: Inhibitors of USP1/UAF1: Pilot qHTS (AID 504865); settings: purified USP1/UAF1, Ub-rhodamine cleavage fluorescence; series mostly up to 54.9 µM;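 note: rhodamine fluorescence freed from ubiquitin-rhodamine substrate followed over time; top concentration of the series differs between compounds; % is set by controls: 0 for no effect and ±100 for the full control effect; nearly all actives have a fitted effect of over 35% in size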
Summary of the method: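 USP1/UAF1 complex (1nM) preincubated with compound 15 min at room temperature, then Ub-Rho substrate (150nM final) added. Fluorescence read kinetically at 480/540 nm, 6 reads every 60 seconds. Buffer: 50mM HEPES pH 7.8, 0.5mM EDTA, 0.1 mg/ml BSA, 1mM TCEP, 0.01% Tween-20.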

[14] = Primary qHTS for small molecule stabilizers of the endoplasmic reticulum resident proteome: Secreted ER Calcium Modulated Protein (SERCaMP) assay (AID 1508630); settings: SH-SY5Y GLuc-SERCaMP (Gaussia luciferase released on ER calcium loss) secretion, thapsigargin, luminescence; series mostly up to 38.4 µM; note: % is set by controls: 0 for no effect and ±100 for the full control effect
Summary of the method: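 GLuc-SERCaMP-expressing SH-SY5Y cells, pretreated 16 h with compound, are challenged with thapsigargin to empty ER calcium stores; after 4 h, coelenterazine is added directly to the medium and luminescence is imaged.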

[15] = target: Cytochrome P450 3A4 (Homo sapiens) (UniProt P08684); test: qHTS Assay for Inhibitors and Substrates of Cytochrome P450 3A4 (AID 884); settings: recombinant CYP3A4, Luciferin-PPXE luminescence; series mostly up to 57.1 µM; note: nearly all actives have a fitted effect of over 50% in size; note: potency is the fitted concentration of half-maximal effect
Summary of the method: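 20 nM human CYP3A4 with 25 uM Luciferin-PPXE (at KM) in 200 mM KPO4, preincubated 10 min with compound; NADPH regeneration started a 60 min RT reaction. Luciferin detected by luminescence, normalized to 57 uM ketoconazole as full inhibition.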

[16] = target: Cytochrome P450 3A4 (Homo sapiens) (UniProt P08684); test: qHTS Assay for Activators of Cytochrome P450 3A4 (AID 885); settings: recombinant CYP3A4, Luciferin-PPXE luminescence, 60 min; series mostly up to 57.1 µM; note: nearly all actives have a fitted effect of over 65% in size
Summary of the method: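 Human CYP3A4 (20 nM) with Luciferin-PPXE at 25 uM (its KM) in 200 mM KPO4; 10 min compound preincubation, then NADPH regeneration and 60 min reaction at RT. Luciferin read by luminescence; normalized to 57 uM ketoconazole full inhibition.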

[17] = target: Cytochrome P450 2C19 (Homo sapiens) (UniProt P33261); test: qHTS Assay for Inhibitors and Substrates of Cytochrome P450 2C19 (AID 899); settings: recombinant CYP2C19, luciferin-H EGE luminescence; series mostly up to 57.1 µM; note: potency is the fitted concentration of half-maximal effect; nearly all actives have a fitted effect of over 60% in size
Summary of the method: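 Luminescence readout of luciferin formed from 10uM Luciferin-H EGE (KM level) by 5 nM CYP2C19 in 50mM KPO4. 60 min NADPH-driven reaction at 37C after 10 min compound preincubation; data scaled to 57uM ketoconazole inhibition.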

[18] = target: Cytochrome P450 2C9 (Homo sapiens) (UniProt P11712); test: qHTS Assay for Inhibitors and Substrates of Cytochrome P450 2C9 (AID 883); settings: recombinant CYP2C9, luciferin-H luminescence, 60 min; series mostly up to 57.1 µM; note: potency is the fitted concentration of half-maximal effect; nearly all actives have a fitted effect of over 60% in size
Summary of the method: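 Luminescent read-out of deoxyluciferin hydroxylation, normalized to 57uM sulphaphenazole (AC100). Reaction: 10nM enzyme, 100uM Luciferin-H (equal to KM), 25mM KPO4, 10 min compound preincubation, then 60 min with NADPH regeneration, both at 37C.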

[19] = target: Cytochrome P450 2D6 (Homo sapiens) (UniProt P10635); test: qHTS Assay for Inhibitors and Substrates of Cytochrome P450 2D6 (AID 891); settings: recombinant CYP2D6, luciferin-ME EGE luminescence; series mostly up to 57.1 µM; note: potency is the fitted concentration of half-maximal effect; nearly all actives have a fitted effect of over 60% in size
Summary of the method: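 Human CYP2D6 (5 nM) with 30 uM Luciferin-ME EGE (at Km) in 100 mM KPO4, compound preincubated 10 min, then NADPH regeneration system for 60 min at room temperature. Luciferin read by luminescence; normalized to 1.43 uM quinidine.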

Chain of Cytochrome P450 1A2 (Homo sapiens) (P05177 whole entry, looked up): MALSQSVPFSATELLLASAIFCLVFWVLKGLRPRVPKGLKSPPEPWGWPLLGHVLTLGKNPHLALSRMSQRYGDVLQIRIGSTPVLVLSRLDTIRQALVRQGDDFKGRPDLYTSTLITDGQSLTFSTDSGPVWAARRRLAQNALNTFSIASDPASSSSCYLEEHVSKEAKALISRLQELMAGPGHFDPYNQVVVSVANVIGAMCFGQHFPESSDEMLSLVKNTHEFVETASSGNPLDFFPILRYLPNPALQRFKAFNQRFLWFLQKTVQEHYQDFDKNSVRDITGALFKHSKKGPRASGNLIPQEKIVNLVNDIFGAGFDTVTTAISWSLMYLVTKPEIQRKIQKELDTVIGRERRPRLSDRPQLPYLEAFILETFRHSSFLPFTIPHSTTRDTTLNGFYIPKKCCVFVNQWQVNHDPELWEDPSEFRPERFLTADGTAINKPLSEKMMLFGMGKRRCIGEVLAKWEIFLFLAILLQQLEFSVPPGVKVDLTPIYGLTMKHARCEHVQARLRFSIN
Chain of Ubiquitin carboxyl-terminal hydrolase 1 (Homo sapiens) (O94782 whole entry, looked up): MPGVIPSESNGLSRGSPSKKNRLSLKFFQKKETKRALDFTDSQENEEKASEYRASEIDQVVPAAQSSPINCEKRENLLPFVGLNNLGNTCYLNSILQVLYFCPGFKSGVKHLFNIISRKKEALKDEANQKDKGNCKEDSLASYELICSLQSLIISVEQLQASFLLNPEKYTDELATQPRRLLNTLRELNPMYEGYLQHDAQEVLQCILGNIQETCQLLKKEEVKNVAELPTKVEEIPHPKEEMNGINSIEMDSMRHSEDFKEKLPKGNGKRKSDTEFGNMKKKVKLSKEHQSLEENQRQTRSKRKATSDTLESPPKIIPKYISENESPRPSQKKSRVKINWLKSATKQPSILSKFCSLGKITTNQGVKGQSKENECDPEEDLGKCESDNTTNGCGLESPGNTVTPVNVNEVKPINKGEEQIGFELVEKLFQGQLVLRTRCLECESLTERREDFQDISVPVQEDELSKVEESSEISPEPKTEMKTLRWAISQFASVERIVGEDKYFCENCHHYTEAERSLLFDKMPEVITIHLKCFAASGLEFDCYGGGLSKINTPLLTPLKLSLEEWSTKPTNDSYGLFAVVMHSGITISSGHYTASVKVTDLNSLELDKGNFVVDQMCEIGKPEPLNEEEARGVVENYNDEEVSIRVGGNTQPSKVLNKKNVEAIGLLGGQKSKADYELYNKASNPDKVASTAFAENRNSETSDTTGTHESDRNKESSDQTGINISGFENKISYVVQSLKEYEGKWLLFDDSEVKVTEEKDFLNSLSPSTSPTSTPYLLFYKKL
Chain of 3',5'-cyclic-AMP phosphodiesterase 4B (Homo sapiens) (Q07343 whole entry, looked up): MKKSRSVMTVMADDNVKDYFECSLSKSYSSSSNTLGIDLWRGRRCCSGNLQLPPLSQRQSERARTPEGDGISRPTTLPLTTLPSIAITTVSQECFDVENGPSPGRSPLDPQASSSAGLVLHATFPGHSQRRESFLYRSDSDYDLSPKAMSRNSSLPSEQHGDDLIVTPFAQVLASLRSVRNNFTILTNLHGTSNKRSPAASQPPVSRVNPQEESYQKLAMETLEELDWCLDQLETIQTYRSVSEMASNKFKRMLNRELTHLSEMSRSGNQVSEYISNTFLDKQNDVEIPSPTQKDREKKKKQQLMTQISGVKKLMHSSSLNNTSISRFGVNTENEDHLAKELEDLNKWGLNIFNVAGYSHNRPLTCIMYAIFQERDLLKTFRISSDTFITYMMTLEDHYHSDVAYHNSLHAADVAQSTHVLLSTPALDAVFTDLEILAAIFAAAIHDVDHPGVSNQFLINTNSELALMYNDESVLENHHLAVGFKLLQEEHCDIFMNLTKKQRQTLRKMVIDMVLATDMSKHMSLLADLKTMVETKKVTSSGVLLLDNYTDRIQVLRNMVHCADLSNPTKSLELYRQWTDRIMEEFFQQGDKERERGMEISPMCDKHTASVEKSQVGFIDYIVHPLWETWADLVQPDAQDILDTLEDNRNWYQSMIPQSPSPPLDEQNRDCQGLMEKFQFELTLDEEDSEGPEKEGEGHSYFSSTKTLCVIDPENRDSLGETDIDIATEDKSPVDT
Chain of Cytochrome P450 3A4 (Homo sapiens) (P08684 whole entry, looked up): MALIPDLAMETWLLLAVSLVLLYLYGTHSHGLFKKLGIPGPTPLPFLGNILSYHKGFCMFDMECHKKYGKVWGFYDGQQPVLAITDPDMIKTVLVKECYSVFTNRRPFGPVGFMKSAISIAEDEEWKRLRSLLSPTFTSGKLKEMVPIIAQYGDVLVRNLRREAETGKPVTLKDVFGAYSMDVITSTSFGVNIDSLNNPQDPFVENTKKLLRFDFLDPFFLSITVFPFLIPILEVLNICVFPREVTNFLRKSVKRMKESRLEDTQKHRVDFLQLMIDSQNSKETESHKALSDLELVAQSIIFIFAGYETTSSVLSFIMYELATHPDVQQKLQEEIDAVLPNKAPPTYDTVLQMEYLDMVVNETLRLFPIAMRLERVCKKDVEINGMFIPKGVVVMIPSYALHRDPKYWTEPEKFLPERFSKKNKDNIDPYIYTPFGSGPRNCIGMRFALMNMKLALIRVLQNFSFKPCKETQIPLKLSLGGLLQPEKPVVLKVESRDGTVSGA
Chain of Glucocorticoid receptor (Homo sapiens) (P04150 whole entry, looked up, the tested form may be a part): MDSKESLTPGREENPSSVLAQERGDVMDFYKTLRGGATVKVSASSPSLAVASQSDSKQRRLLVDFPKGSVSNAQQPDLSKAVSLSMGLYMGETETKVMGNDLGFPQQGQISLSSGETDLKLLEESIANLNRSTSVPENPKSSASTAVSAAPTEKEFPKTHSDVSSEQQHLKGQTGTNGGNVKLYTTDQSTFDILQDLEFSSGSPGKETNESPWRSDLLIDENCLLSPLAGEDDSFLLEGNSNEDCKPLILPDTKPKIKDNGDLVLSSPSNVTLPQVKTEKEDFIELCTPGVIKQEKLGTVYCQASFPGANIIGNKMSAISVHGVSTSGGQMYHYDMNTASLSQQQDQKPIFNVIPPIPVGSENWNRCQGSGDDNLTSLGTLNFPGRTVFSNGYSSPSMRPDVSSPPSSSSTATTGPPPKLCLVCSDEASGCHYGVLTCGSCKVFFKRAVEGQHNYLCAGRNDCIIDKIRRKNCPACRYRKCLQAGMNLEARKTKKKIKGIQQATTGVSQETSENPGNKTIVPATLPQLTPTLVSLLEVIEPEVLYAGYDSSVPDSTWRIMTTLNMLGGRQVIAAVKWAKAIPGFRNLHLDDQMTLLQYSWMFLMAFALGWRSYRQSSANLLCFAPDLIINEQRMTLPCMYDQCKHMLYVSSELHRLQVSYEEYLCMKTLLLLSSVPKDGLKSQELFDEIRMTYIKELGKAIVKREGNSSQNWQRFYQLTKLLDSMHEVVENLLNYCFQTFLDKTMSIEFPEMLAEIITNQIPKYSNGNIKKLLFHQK
Chain of Dual specificity protein kinase CLK4 (Homo sapiens) (Q9HAZ1 whole entry, looked up): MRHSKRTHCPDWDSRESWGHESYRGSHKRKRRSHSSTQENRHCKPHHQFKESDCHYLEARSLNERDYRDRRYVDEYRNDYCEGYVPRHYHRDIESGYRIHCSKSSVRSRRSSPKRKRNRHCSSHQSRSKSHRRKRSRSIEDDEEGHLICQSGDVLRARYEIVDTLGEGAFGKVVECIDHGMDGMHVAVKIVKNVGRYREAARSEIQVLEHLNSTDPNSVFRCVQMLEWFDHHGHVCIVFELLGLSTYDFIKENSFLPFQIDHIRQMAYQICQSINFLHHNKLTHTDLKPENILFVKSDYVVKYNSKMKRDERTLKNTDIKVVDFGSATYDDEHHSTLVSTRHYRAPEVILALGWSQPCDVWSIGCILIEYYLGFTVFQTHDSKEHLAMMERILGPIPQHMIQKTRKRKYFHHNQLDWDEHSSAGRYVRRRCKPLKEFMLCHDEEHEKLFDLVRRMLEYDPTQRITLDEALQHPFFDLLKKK
Chain of Lysosomal acid glucosylceramidase (Homo sapiens) (P04062 whole entry, looked up): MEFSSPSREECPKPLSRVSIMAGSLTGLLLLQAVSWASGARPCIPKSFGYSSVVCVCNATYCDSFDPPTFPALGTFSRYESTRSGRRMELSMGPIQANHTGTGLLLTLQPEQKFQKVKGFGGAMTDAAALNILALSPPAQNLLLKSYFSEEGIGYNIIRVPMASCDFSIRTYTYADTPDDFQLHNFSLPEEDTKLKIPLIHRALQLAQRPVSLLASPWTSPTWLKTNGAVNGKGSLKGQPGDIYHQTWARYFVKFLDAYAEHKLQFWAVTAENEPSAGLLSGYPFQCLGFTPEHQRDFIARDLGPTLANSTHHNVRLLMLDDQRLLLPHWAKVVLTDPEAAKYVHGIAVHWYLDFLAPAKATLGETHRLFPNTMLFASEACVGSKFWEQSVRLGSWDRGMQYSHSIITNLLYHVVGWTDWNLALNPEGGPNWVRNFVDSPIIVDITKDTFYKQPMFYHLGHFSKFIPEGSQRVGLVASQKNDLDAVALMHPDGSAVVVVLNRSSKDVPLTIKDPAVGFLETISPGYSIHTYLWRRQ
Chain of Cytochrome P450 2C19 (Homo sapiens) (P33261 whole entry, looked up): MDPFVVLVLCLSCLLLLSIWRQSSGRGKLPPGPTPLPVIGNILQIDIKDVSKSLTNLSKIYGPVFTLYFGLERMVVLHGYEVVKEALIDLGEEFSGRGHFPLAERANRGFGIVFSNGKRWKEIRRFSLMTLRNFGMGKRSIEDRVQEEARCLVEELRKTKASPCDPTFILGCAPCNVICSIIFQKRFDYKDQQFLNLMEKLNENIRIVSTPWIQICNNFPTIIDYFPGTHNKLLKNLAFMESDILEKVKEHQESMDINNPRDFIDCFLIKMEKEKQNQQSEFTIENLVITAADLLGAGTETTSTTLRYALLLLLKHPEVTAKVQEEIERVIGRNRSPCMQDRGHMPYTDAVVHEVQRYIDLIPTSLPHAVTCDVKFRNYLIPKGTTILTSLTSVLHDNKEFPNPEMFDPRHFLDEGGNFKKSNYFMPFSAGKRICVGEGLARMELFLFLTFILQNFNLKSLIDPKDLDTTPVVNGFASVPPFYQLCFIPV

| Compound | Potency [1] | activity change, negative = inhibition [2] | Potency [3] | activity change, negative = inhibition [4] | activity, negative = inhibition [5] | Potency [6] | Potency [7] | Potency [8] | Potency [9] | Potency [10] | Potency [11] | Potency [12] | Potency [13] | outcome [14] | Potency [15] | Potency [16] | Potency [17] | Potency [18] | Potency [19] |
| --- | --- | --- | --- | --- | --- | --- | --- | --- | --- | --- | --- | --- | --- | --- | --- | --- | --- | --- | --- |
| Cc1nc2cnc(N(C)C)nc2n(-c2ccccc2)c1=O | > 11.4 µM | -7.75% | 2 µM (active) | 9.3% | -16.5% | > 46 µM | > 46 µM | inactive | inactive | inactive | inactive | inactive | inactive | inactive |  |  |  |  |  |
| Clc1ccccc1-c1cc(NCCN2CCOCC2)ncn1 | > 11.4 µM | 1.17% | 31.6 µM (active) | -9.62% | 2.93% | > 46 µM | > 46 µM | inactive | inactive | inactive | inactive | inactive | inactive | inactive |  |  |  |  |  |
| COc1cccc(Cn2c(=O)c(CCc3ccccc3)nc3cncnc32)c1 | > 11.4 µM | -12.1% | 12.6 µM (active) | -7.87% | -9.09% | > 9.22 µM | > 46 µM | inactive | inactive | inactive | inactive | inactive | inactive | inactive | 2.51 µM (active) | inactive |  |  |  |
| CN(C)c1ncc2nc(-c3cc(F)cc(F)c3)c(=O)n(-c3ccccc3)c2n1 | > 11.4 µM | -8.03% | 0.316 µM (active) | 9.84% | 12.5% | > 9.22 µM | > 46 µM | inactive | inactive | inactive | inactive | inactive | inactive | inactive |  |  |  |  |  |
| CN(C)C(=O)c1ccc(-c2cncnc2NCc2ccccc2)cc1 | > 11.4 µM | 8.88% | 20 µM (active) | -3.31% | 9.3% | > 46 µM | > 46 µM | inactive | inactive | inactive | inactive | inactive | inactive | inactive | 2.51 µM (active) | inactive |  |  |  |
| N#Cc1cccc(-c2nccc(-n3ccnc3)n2)c1 | > 11.4 µM | 10.7% | 0.2 µM (active) | 10.9% | 4.18% | > 46 µM | > 46 µM | inactive | inactive | 8.91 µM (active) | 10 µM (active) | 12.6 µM (active) | inactive | inactive | 2.51 µM (active) | inactive | 7.94 µM (active) |  |  |
| COc1c(O)cc2oc3cc(O)c(CC=C(C)C)c(O)c3c(=O)c2c1CC=C(C)C |  |  | 31.6 µM (active) |  |  |  | > 20.6 µM | inactive | inactive |  |  |  |  | inactive | inactive | inactive | 10 µM (active) | 5.01 µM (active) | 31.6 µM (active) |
| c1cncc(-c2cc(-n3ccnc3)ncn2)c1 | > 11.4 µM | -4.01% | 0.1 µM (active) | 4.07% | 14.8% | > 46 µM | > 46 µM | inactive | inactive | 0.794 µM (active) | 0.708 µM (active) | 0.501 µM (active) | inactive | inactive | 1.58 µM (active) | inactive |  |  |  |
| N#Cc1cccc(-c2ccc3ncnc(NC4CCNCC4)c3c2)c1 | > 11.4 µM | -6.77% | 15.8 µM (active) | 3.08% | -3.89% | > 46 µM | > 46 µM | inactive | inactive | 12.6 µM (active) | 14.1 µM (active) | 14.1 µM (active) | inactive | inactive |  |  |  |  |  |
| COCCn1c(=O)c(-c2cn(C)c3ccccc23)nc2cnc(OCc3ccccc3)nc21 | > 11.4 µM | -1.93% | 5.01 µM (active) | -4.76% | 23.6% | > 9.22 µM | > 46 µM | inactive |  | inactive | inactive | inactive | inactive | inactive |  | inactive |  |  |  |
| Cn1c(=O)c(-c2ccccc2)nc2cnc(OCc3ccccc3)nc21 | > 11.4 µM | -1.1% | 1.58 µM (active) | 4.72% | -3.56% | > 9.22 µM | > 46 µM | inactive | inactive | inactive | inactive | inactive | inactive | inactive |  | inactive |  |  |  |
| c1cncc(-c2ccc3ncnc(NC4CCNCC4)c3c2)c1 | > 11.4 µM | 5.15% | 12.6 µM (active) | 13.2% | 3.6% | > 46 µM | > 46 µM | inactive | inactive | 14.1 µM (active) | 15.8 µM (active) | 12.6 µM (active) | inactive | inactive |  | inactive |  |  |  |
